In PubChem BioAssay (Tox21):
Inconclusive results are not listed. Calls of active or inactive are those of the source. Unless noted, calls come from the whole dose curve; as a rule, active = well fitted curve in the direction sought with a large enough effect in the repeat runs; inconclusive = weak or mixed curves; inactive = no such curve, though single readings can be large; an effect the other way counts as inactive or inconclusive.

Assays:
[1] = Human pregnane X receptor (PXR) small molecule agonists, qHTS cell viability counter screen (AID 1346977); note: % is set by controls: 0 for no effect and ±100 for the full control effect; nearly all actives have a fitted effect of over 50% in size
Procedure, shortened: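 Same-well viability read: CellTiter-Fluor added after 23 hr compound exposure, fluorescence measured 1 hr later. Cells were PXR-Luc HepG2 seeded at 2,000/well in 5% charcoal-stripped FBS medium, rested 5 hr before dosing at 37 C.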

[2] = Caspase-3/7 induction in HepG2 cells by small molecules, qHTS assay (AID 1346978); note: % is set by controls: 0 for no effect and ±100 for the full control effect; nearly all actives have a fitted effect of over 15% in size
Procedure, shortened: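 Wild-type HepG2 cells, 2,000/well, settled 5 hr at 37 C and 5% CO2, then compound-treated for 17 hr; caspase-3/7 activity read by luminescent Caspase-Glo 3/7 after 30 min at room temperature.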

[3] = Caspase-3/7 induction in CHO-K1 cells by small molecules, qHTS cell viability counter screen (AID 1346979); note: nearly all actives have a fitted effect of over 35% in size; note: potency is the fitted concentration of half-maximal effect
Procedure, shortened: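 Cytotoxicity counter screen: CellTiter-Fluor added to compound-treated wild-type CHO-K1 cells at 16 h (37C, 5% CO2), fluorescence measured 1 h later; same wells as caspase-3/7 measurement.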

[4] = Caspase-3/7 induction in CHO-K1 cells by small molecules, qHTS assay (AID 1346980); note: % is set by controls: 0 for no effect and ±100 for the full control effect; nearly all actives have a fitted effect of over 15% in size
Procedure, shortened: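 Wild-type CHO-K1 cells exposed to compounds for 17hr at 37 C, 5% CO2. Caspase-3/7 activity then measured by Caspase-Glo 3/7 luminescence after 30min at room temperature.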

[5] = Caspase-3/7 induction in HepG2 cells by small molecules, qHTS cell viability counter screen (AID 1346981); note: series mostly up to about 92 µM; % is set by controls: 0 for no effect and ±100 for the full control effect; nearly all actives have a fitted effect of over 30% in size
Procedure, shortened: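 Viability determined by CellTiter-Fluor fluorescence in HepG2 wells also used for the luminescent Caspase-Glo 3/7 read. Compounds were present for 16 hr at 37 C, 5% CO2 before reagent addition.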

[6] = biological target: Acetylcholinesterase (Homo sapiens) (UniProt P22303); assay: Acetylcholinesterase (AChE) small molecule antagonists: colormetric cell-based qHTS assay (AID 1347395; calls by dose curve; note: nearly all actives have a fitted effect of over 30% in size; note: potency is the fitted concentration of half-maximal effect)
Procedure, shortened: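 Colorimetric readout: DTNB quantifies thiocholine from acetylthiocholine hydrolysed by endogenous AChE of SH-SY5Y cells (2,000/well, plated overnight). Compound pretreatment 30 min, substrate incubation 90 min, both 37 C.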

[7] = biological target: Acetylcholinesterase (Homo sapiens) (UniProt P22303); assay: Acetylcholinesterase (AChE) small molecule antagonists: enzyme-based qHTS assay (AID 1347397; calls by dose curve; note: % is set by controls: 0 for no effect and ±100 for the full control effect; nearly all actives have a fitted effect of over 55% in size); conditions: Potency: AChE enzyme activity inhibition
Procedure, shortened: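 Enzyme inhibition was scored from DTNB-detected thiocholine formed by recombinant human AChE acting on acetylthiocholine. The 30 min compound preincubation and 10 min substrate reaction were both run at room temperature, with DMSO as vehicle control.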

[8] = biological target: Acetylcholinesterase (Homo sapiens) (UniProt P22303); assay: Acetylcholinesterase (AChE) small molecule antagonists: fluorescence cell-based qHTS assay (AID 1347398; calls by dose curve; note: % is set by controls: 0 for no effect and ±100 for the full control effect; nearly all actives have a fitted effect of over 50% in size); conditions: Potency: AChE activity
Procedure, shortened: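 Endogenous acetylcholinesterase of SH-SY5Y neuroblastoma cells is measured in situ. After overnight attachment and 30 min compound exposure, cells receive acetylthiocholine and Thiolite Green; fluorescence is read after 40 min at room temperature.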

[9] = biological target: Acetylcholinesterase (Homo sapiens) (UniProt P22303); assay: Acetylcholinesterase (AChE) small molecule antagonists: enzyme-based qHTS assay with human liver microsomes (AID 1347399; calls by dose curve; note: % is set by controls: 0 for no effect and ±100 for the full control effect; nearly all actives have a fitted effect of over 60% in size); conditions: Potency: qHTS inhibition
Procedure, shortened: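 Recombinant human AChE (50 mU/mL in the enzyme mix) and human liver microsomes (0.25 mg/mL final) were preincubated with compound and NADPH (0.25 mg/mL final) for 30 min at 37 C. Acetylthiocholine/DTNB was then added; thiocholine was read colorimetrically after 10 min at room temperature.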

[10] = biological target: Voltage-gated inwardly rectifying potassium channel KCNH2 (Homo sapiens) (UniProt Q12809); assay: Human Ether-a-go-go-Related Gene (hERG) channel small molecule antagonists: fluorescence cell-based qHTS assay (AID 1671200); note: series mostly up to about 77 µM; % is set by controls: 0 for no effect and ±100 for the full control effect; nearly all actives have a fitted effect of over 50% in size
Procedure, shortened: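 Thallium flux as potassium surrogate: FluxOR II dye loaded 1 h at room temperature into hERG-expressing U2OS cells, then stimulus buffer added after 10 min. Kinetic 480 nm excitation/540 nm emission read, 2 min.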

[11] = biological target: Nuclear receptor subfamily 1 group I member 2 (Rattus norvegicus) (UniProt Q9R1A7); assay: Rat pregnane X receptor (rPXR) activation by small molecules, qHTS assay (AID 1346983); conditions: rPXR luciferase reporter cells, One-Glo luminescence, 24 h; max activation: active compounds read high; note: % is set by controls: 0 for no effect and ±100 for the full control effect; nearly all actives have a fitted effect of over 20% in size
Procedure, shortened: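 Cell-based rPXR activation assay: rPXR cells, 2,000 per well, rested 5hr at 37 C, then exposed to compounds in DMSO for 24 hr at 37 C. Luciferase activity read by One-Glo luminescence after 30 min at room temperature.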

[12] = biological target: Nuclear receptor subfamily 1 group I member 2 (Homo sapiens) (UniProt O75469); assay: Human pregnane X receptor (PXR) small molecule agonists, qHTS assay (AID 1346982); note: potency is the fitted concentration of half-maximal effect; nearly all actives have a fitted effect of over 35% in size
Procedure, shortened: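 Compound-induced hPXR transactivation of a CYP3A4 luciferase reporter was scored in HepG2 PXR-Luc cells over 24 hr at 37 C, 5% CO2, by luminescence.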

[13] = biological target: Cytochrome P450 2C9 (Homo sapiens) (UniProt P11712); assay: Cytochrome P450 Family 2 Subfamily C Member 9 (CYP2C9) small molecule antagonists: luciferase reporter qHTS assay (AID 1671198); note: nearly all actives have a fitted effect of over 50% in size; note: potency is the fitted concentration of half-maximal effect
Procedure, shortened: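 P450-Glo proluciferin substrate with CYP2C9 enzyme; 10 min RT preincubation, then NADPH regeneration 1 h at 37C; luciferin detection reagent 20 min RT, luminescence in relative luminescence units.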

[14] = biological target: Cytochrome P450 1A2 (Homo sapiens) (UniProt P05177); assay: Cytochrome P450 Family 1 Subfamily A Member 2 (CYP1A2) small molecule antagonists: luciferase reporter qHTS assay (AID 1671199)
Procedure, shortened: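 Enzymatic CYP1A2 assay, human, luminescent: 10 min compound–enzyme–substrate preincubation, 1 h NADPH-dependent turnover, 20 min detection step, room temperature throughout. Reduced light indicates lower CYP1A2 activity.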

[15] = biological target: Cytochrome P450 3A4 (Homo sapiens) (UniProt P08684); assay: Cytochrome P450 Family 3 Subfamily A Member 4 (CYP3A4) small molecule antagonists: luciferase reporter qHTS assay (AID 1671201); note: nearly all actives have a fitted effect of over 50% in size; note: potency is the fitted concentration of half-maximal effect
Procedure, shortened: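 Recombinant human CYP3A4 converts a proluciferin substrate to luciferin over 1 h at room temperature after NADPH regeneration solution is added (compound preincubated 10 min); detection reagent stops reaction, luminescence read 20 min later as relative units.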

[16] = biological target: Nuclear receptor subfamily 1 group I member 2 (Homo sapiens) (UniProt O75469); assay: CYP3A4 induction through human pregnane X receptor (PXR) by small molecules, qHTS assay (AID 1346984); note: % is set by controls: 0 for no effect and ±100 for the full control effect; nearly all actives have a fitted effect of over 40% in size
Procedure, shortened: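 Readings come from a luciferase reporter: DPX-2 cells, which are HepG2 cotransfected with PXR and a CYP3A4-promoter construct, were exposed to test compounds for 24 h at 37C before One-Glo detection.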

[17] = biological target: Nuclear receptor subfamily 1 group I member 2 (Homo sapiens) (UniProt O75469); assay: Human pregnane X receptor (PXR) activation by small molecules, qHTS assay (AID 1346985); note: % is set by controls: 0 for no effect and ±100 for the full control effect; nearly all actives have a fitted effect of over 40% in size
Procedure, shortened: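 DPX-2 cells (HepG2 co-transfected with a PXR response element and a CYP3A4-promoter luciferase construct) were seeded at 2,000 per well, rested 5 hr at 37C, then exposed to DMSO-dissolved compounds for 24 hr. Activation was read as luciferase luminescence.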

[18] = biological target: Cytochrome P450 2C19 (Homo sapiens) (UniProt P33261); assay: Cytochrome P450 Family 2 Subfamily C Member 19 (CYP2C19) small molecule antagonists: luciferase reporter qHTS assay (AID 1671197); note: potency is the fitted concentration of half-maximal effect; nearly all actives have a fitted effect of over 65% in size
Procedure, shortened: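 Light output is proportional to CYP2C19 activity: proluciferin substrate is converted to luciferin, then detected by a luciferin detection reagent that also stops the 1 h, 37C NADPH-driven reaction. Ketoconazole serves as positive control.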

[19] = biological target: Cytochrome P450 2D6 (Homo sapiens) (UniProt P10635); assay: Cytochrome P450 Family 2 Subfamily D Member 6 (CYP2D6) small molecule antagonists: luciferase reporter qHTS assay (AID 1671196)
Procedure, shortened: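 Each well received CYP2D6 with its proluciferin substrate and chemical, sat 10 min, then got NADPH regeneration solution for 1 h at room temperature. Luminescence in RLU served as the activity measure.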

Sequence of Voltage-gated inwardly rectifying potassium channel KCNH2 (Homo sapiens) (Q12809 whole entry, looked up): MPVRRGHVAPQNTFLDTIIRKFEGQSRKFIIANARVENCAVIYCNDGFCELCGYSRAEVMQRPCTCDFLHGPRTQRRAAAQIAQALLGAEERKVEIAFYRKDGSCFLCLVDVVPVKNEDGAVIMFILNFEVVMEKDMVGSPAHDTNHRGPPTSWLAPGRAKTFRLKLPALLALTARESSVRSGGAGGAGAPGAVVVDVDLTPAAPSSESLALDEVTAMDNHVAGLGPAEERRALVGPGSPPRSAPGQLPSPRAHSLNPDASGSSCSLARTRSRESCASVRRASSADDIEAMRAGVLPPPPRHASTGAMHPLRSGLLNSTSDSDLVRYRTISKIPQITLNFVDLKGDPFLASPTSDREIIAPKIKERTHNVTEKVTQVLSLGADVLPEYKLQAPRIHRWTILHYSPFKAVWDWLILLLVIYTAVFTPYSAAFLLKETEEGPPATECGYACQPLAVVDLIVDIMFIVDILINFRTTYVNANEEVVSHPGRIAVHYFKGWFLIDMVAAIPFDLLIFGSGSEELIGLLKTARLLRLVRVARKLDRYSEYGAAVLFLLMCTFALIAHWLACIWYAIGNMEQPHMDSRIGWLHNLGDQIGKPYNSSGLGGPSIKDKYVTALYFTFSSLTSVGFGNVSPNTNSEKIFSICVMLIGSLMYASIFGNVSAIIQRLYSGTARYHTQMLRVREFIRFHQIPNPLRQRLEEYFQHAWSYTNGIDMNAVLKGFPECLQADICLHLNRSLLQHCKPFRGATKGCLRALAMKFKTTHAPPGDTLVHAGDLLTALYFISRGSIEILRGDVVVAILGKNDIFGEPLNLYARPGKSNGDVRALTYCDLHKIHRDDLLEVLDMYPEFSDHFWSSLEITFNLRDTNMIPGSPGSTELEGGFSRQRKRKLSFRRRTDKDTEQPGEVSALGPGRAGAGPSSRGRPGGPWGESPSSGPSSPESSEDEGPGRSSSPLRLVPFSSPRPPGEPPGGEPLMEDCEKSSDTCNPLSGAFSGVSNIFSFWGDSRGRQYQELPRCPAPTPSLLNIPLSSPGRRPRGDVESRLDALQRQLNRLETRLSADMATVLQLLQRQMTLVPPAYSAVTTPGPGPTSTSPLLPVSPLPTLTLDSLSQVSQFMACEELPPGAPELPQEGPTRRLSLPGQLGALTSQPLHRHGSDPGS
Sequence of Acetylcholinesterase (Homo sapiens) (P22303 whole entry, looked up): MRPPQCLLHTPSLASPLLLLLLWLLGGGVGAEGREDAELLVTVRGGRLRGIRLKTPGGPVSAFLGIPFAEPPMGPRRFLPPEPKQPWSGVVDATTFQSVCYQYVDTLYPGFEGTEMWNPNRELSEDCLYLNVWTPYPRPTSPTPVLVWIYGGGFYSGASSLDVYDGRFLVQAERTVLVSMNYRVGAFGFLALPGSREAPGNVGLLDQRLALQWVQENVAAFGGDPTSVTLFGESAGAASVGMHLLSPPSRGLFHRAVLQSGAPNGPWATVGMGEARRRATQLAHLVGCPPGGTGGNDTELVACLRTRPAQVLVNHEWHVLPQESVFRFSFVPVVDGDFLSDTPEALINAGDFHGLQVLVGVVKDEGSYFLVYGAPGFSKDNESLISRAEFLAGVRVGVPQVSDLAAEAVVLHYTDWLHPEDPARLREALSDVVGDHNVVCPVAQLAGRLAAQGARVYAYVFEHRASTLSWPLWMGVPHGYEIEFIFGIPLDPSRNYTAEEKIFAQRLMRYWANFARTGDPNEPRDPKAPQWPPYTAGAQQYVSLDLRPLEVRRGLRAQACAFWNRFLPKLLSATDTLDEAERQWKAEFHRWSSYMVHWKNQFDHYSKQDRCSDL
Sequence of Cytochrome P450 2C9 (Homo sapiens) (P11712 whole entry, looked up): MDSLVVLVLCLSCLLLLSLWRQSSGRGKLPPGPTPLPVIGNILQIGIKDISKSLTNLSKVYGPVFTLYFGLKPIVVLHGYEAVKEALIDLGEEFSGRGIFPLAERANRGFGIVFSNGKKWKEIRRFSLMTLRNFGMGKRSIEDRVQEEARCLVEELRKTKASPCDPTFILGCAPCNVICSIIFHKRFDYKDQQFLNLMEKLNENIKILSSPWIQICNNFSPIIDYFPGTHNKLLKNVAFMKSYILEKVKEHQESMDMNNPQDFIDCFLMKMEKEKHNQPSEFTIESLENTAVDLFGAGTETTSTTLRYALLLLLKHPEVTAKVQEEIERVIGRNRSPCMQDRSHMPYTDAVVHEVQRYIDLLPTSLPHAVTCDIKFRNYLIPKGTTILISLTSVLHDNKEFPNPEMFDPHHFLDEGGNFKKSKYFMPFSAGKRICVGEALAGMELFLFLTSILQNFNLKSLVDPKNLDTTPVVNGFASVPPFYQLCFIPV
Sequence of Nuclear receptor subfamily 1 group I member 2 (Homo sapiens) (O75469 whole entry, looked up): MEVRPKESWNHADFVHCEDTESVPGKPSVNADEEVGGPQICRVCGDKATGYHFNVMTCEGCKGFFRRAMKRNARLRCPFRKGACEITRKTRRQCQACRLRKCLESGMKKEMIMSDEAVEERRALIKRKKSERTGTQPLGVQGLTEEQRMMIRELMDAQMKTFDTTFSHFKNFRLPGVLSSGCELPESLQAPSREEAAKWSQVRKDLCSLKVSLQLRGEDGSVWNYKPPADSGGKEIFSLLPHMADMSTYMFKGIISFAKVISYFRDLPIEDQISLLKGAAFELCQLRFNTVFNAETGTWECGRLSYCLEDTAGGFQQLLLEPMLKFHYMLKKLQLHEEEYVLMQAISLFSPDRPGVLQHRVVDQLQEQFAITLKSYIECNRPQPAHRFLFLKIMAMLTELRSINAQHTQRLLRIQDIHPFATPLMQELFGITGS
Sequence of Cytochrome P450 3A4 (Homo sapiens) (P08684 whole entry, looked up): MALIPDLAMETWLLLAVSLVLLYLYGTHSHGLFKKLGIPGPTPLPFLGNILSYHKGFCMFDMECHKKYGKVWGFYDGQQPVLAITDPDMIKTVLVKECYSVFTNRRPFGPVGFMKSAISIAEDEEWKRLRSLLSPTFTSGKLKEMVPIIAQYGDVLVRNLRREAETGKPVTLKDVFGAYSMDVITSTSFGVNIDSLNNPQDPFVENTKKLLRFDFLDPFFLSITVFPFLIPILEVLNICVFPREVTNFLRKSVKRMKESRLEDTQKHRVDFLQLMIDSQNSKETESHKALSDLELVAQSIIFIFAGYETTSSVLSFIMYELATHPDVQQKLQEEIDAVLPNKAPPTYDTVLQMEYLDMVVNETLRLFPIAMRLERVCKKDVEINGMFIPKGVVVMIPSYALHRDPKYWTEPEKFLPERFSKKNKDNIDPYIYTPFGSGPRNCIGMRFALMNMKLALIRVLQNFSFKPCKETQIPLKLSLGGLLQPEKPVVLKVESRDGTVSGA
Sequence of Nuclear receptor subfamily 1 group I member 2 (Rattus norvegicus) (Q9R1A7 whole entry, looked up): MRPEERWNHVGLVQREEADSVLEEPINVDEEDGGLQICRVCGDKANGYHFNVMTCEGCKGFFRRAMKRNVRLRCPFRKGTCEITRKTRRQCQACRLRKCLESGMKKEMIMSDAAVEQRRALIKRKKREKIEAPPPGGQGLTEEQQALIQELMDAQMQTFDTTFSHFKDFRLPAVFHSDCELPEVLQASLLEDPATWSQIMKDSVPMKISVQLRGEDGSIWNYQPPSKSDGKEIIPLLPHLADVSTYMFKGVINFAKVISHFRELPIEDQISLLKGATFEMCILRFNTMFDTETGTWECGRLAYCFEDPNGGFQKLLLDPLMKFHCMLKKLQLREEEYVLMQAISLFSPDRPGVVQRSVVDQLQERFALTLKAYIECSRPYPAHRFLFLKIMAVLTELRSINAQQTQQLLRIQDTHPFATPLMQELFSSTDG
Sequence of Cytochrome P450 2C19 (Homo sapiens) (P33261 whole entry, looked up): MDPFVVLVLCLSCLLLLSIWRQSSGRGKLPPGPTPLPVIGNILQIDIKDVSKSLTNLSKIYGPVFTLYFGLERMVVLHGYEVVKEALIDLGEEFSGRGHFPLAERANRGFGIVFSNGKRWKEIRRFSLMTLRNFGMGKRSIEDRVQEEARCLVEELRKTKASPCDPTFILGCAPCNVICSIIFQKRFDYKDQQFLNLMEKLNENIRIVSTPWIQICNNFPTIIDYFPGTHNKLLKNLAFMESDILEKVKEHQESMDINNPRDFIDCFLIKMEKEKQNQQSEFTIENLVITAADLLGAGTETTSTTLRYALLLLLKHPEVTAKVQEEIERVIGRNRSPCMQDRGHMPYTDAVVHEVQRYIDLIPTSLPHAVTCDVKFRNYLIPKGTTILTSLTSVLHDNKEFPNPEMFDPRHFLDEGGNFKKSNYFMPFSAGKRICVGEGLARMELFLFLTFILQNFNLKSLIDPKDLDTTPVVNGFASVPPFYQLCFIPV
Sequence of Cytochrome P450 2D6 (Homo sapiens) (P10635 whole entry, looked up): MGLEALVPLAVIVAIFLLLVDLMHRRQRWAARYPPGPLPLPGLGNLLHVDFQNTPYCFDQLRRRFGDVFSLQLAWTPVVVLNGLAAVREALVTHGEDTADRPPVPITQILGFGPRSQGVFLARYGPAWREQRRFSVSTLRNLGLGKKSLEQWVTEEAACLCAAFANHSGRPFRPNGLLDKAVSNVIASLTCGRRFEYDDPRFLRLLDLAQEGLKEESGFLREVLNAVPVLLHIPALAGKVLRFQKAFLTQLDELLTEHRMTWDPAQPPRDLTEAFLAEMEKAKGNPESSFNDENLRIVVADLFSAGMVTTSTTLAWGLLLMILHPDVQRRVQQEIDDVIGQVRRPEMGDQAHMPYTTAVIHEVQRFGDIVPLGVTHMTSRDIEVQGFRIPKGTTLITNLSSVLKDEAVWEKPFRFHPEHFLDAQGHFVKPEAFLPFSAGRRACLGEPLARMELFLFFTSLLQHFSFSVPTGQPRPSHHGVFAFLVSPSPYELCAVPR

CC(C)NCC(O)c1ccc(N)c(C#N)c1 (centres undefined)
inactive: Potency [1] | Potency [2] | Potency [3] | Potency [4] | Potency [5] | Potency [6] | Potency [7] | Potency [8] | Potency [9] | Potency [10]

C[C@]12CC[C@H]3[C@@H](CC=C4C[C@@H](O)CC[C@@]43C)[C@@H]1CC[C@@H]2O
inactive: Potency [1] | Potency [2] | Potency [3] | Potency [4] | Potency [5] | max activation [11] -0.895% | Potency [10]

Nc1c(Br)cc([N+](=O)[O-])cc1[N+](=O)[O-]
active: Potency [3] 55.1 µM | Potency [12] 55.1 µM | Potency [6] 36 µM | Potency [14] 1.8 µM
inactive: Potency [2] | Potency [4] | Potency [7] | Potency [9] | Potency [13] | Potency [10] | Potency [15]

CCOC(=O)/C=C(C)/C=C/C[C@@H](C)CCCC(C)C
active: Potency [18] 28.3 µM | Potency [13] 15.9 µM
inactive: Potency [1] | Potency [2] | Potency [5] | max activation [11] -2.62% | Potency [16] | Potency [17] | Potency [6] | Potency [7] | Potency [8] | Potency [9]

O=C(Nc1ccccc1)c1ccccc1I
active: Potency [12] 68.6 µM | Potency [19] 35.6 µM | Potency [18] 22.4 µM | Potency [13] 39.9 µM | Potency [15] 15.9 µM
inactive: Potency [1] | Potency [2] | Potency [4] | Potency [5] | Potency [6] | Potency [7] | Potency [8] | Potency [9] | Potency [10]
